Experimental data taken from PubChem BioAssay (NCATS).
Values joined by “and” are separate entries in the source; they are usually repeats but may differ in a detail not shown here. Equal entries are not always repeated. Records with an inconclusive call do not appear. Active and inactive are the calls of the source. The call rests on the fitted dose curve; in most records, active means well fitted curve in the direction sought with a large enough effect; inconclusive means small, poorly fitted or top-dose-only effect, or another doubt; inactive means no such curve, though single readings can be large; an effect the other way counts as inactive or inconclusive. Starred links: 1 amine or outer side, 2 acyl side, 3 side chain; linkers in the order of their positions; H or OH if unused. Positions of bridges follow the written chain, without caps; N, C: chain ends. Non-standard residues stand in square brackets, D forms with d. Residues, ends and D or L forms follow the SMILES beside them. Chains are numbered I, II in the order given. *: point of attachment. Actinocin(9to1) = Cc1c2oc3c(C)ccc(C(=O)[*:1])c3nc-2c(C(=O)[*:2])c(N)c1=O; NMeV = CN[CH](C(=O)O)C(C)C; Cbz = O=C(OCc1ccccc1)*; Sar = CNCC(=O)O

Columns and labels:
[1] = molecular target: Phospholipid hydroperoxide glutathione peroxidase GPX4 (Homo sapiens) (UniProt P36969); assay: Primary qHTS Assay for Inhibitors of Recombinant Selenoprotein Glutathione Peroxidase 4 (GPX4) (AID 1845192); further: nearly all actives have a fitted effect of over 65% in size; on activity change, negative = inhibition: series mostly up to about 50 µM; on the % scale 0 is the no-effect control and ±100 the full control effect
Sequence of Phospholipid hydroperoxide glutathione peroxidase GPX4 (Homo sapiens) (P36969 whole entry, looked up): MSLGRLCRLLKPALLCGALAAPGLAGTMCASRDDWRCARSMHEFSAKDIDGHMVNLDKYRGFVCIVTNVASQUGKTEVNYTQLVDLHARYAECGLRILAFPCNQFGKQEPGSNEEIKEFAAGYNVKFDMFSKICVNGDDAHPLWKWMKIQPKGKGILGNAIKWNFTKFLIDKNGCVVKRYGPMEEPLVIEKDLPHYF
How it was run: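 qHTS, GR-coupled: GPX4 200 nM + cpd 30 min RT → GSH 1 mM, NADPH 0.5 mM, GR 100 nM → CHP 0.5 mM start; fluor 340/450 at t0 and t15 min; no-enzyme wells as control.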

[2] = Quantitative High-Throughput drug screen in 47 multiple myeloma cell lines against the NCATS MIPE library collection: FR4_PLB cell viability assay (AID 1918924; further: nearly all actives have a fitted effect of over 35% in size)
How it was run: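 qHTS of the MIPE 4.0 collection: 500 myeloma cells/well, 48 h drug exposure at 37C in 5% CO2, then CellTiter-Glo for 5 min at room temperature before luminescence reading.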

[3] = Quantitative High-Throughput drug screen in 47 multiple myeloma cell lines against the NCATS MIPE library collection: Delta47_JCRB cell viability assay (AID 1918925; further: nearly all actives have a fitted effect of over 45% in size)
How it was run: (§1)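 Inhibition of cell viability is measured here. Each line was plated at 500 cells per well, treated with MIPE 4.0 drugs, kept 48 hours at 37C, then assayed for ATP content by CellTiter-Glo luminescence.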

[4] = Quantitative High-Throughput drug screen in 47 multiple myeloma cell lines against the NCATS MIPE library collection: EJM_DSMZ cell viability assay (AID 1918926; further: nearly all actives have a fitted effect of over 30% in size)
How it was run: as §1

[5] = Quantitative High-Throughput drug screen in 47 multiple myeloma cell lines against the NCATS MIPE library collection: AMO1_DSMZ cell viability assay (AID 1918927; further: nearly all actives have a fitted effect of over 30% in size)
How it was run: as §1

[6] = Quantitative High-Throughput drug screen in 47 multiple myeloma cell lines against the NCATS MIPE library collection: ARP1_JJKsccF8 cell viability assay (AID 1918928; further: nearly all actives have a fitted effect of over 40% in size)
How it was run: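 CellTiter-Glo luminescence after 48 h exposure gives viability, scaled between DMSO-only (100%) and media-only (0%) controls. Library compounds are pinned onto 500 myeloma cells per well, incubated at 37C with 5% CO2.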
Potency means the concentration at half of the fitted maximal effect.

c1cc(CN2CCCNCCNCCCNCC2)ccc1CN1CCCNCCNCCCNCC1
inactive: Potency [1] | Potency [2] | Potency [3] | Potency [4]

COc1cc(O)c2c(c1)C1OC1C[C@H](O)[C@H](O)C(=O)C=CC[C@H](C)OC2=O (stereo partly specified)
inactive: Potency [1]
active: Potency [2] 3320 nM | Potency [3] 4180 nM | Potency [4] 7430 nM | Potency [5] 2960 nM | Potency [6] 4690 nM

Nc1nc2c(c(=O)[nH]1)N(C=O)[C@H](CNc1ccc(C(=O)N[C@@H](CCC(=O)O)C(=O)O)cc1)CN2
inactive: Potency [1] | Potency [2] | Potency [3] | Potency [4] | Potency [5]

NC(=O)N1CCC(CC(=O)N2CCC([C@H]3c4ncc(Br)cc4CCc4cc(Cl)cc(Br)c43)CC2)CC1
inactive: Potency [1]
active: Potency [2] 20900 nM | Potency [3] 8330 nM | Potency [4] 20900 nM | Potency [5] 7430 nM | Potency [6] 13200 nM

CC(=O)SCC(Cc1ccccc1)C(=O)NCC(=O)OCc1ccccc1 (stereo unspecified)
active: Potency [2] 18700 nM | Potency [3] 1050 nM | Potency [4] 14800 nM | Potency [5] 3720 nM | Potency [6] 2350 nM
inactive: Potency [1]

C=C(C)[C@@H]1CC[C@]2(C)CC[C@]3(C)[C@H](CC[C@@H]4[C@@]5(C)CC[C@H](O)C(C)(C)[C@H]5CC[C@]43C)[C@@H]12
inactive: Potency [1] | Potency [2] | Potency [3] | Potency [4] | Potency [5]

O=C1c2cccc(O)c2C(=O)c2c(O)cc(CO)cc21
inactive: Potency [1] | Potency [2] | Potency [3] | Potency [4] | Potency [5]

CN(C)CCN1C(=O)c2cccc3cc(N)cc(c23)C1=O
active: Potency [2] 23500 nM | Potency [3] 11800 nM | Potency [4] 23500 nM | Potency [5] 4180 nM
inactive: Potency [1]

c1ccc(CNc2nc(NCc3ccccc3)c3ccccc3n2)cc1
inactive: Potency [1]
active: Potency [2] 23500 nM | Potency [3] 7430 nM | Potency [4] 18700 nM | Potency [5] 8330 nM

Cn1cc(C[C@@H](N)C(=O)O)c2ccccc21
inactive: activity change, negative = inhibition [1] 0.696% [at 9.73 µM] | Potency [2] | Potency [3] | Potency [4] | Potency [5] | Potency [6]

CC(C)(C)c1nc2c3cc[nH]c(=O)c3c3cc(F)ccc3c2[nH]1
inactive: Potency [1]
active: Potency [2] 833 nM | Potency [3] 3320 nM | Potency [4] 2960 nM

COc1cc([C@@H]2c3cc4c(cc3[C@H](O)[C@H]3COC(=O)[C@@H]23)OCO4)cc(OC)c1OC
active: Potency [2] 29.6 nM | Potency [3] 166 nM | Potency [4] 590 nM | Potency [5] 26.4 nM | Potency [6] 52.6 nM
inactive: Potency [1]

N#Cc1cc(NC(=O)Nc2nnc(-c3ccncc3)s2)ccc1-c1cn[nH]c1
inactive: Potency [1] | Potency [2] | Potency [3] | Potency [4] | Potency [5]

NC[C@H]1O[C@H](O[C@H]2[C@@H](O)[C@@H](O[C@H]3O[C@H](CO)[C@@H](O)[C@H](N)[C@@H]3O)[C@H](N)C[C@@H]2N)[C@H](N)C[C@H]1O
inactive: activity change, negative = inhibition [1] -9.51% [at 9.73 µM] | Potency [2] | Potency [3] | Potency [4] | Potency [5] | Potency [6]

CN(C)c1ccc2cc(C(=O)N[C@@H](CCCN=C(N)CCl)C(=O)NCc3ccccc3)ccc2c1
active: Potency [2] 11800 nM | Potency [3] 18700 nM | Potency [4] 1320 nM | Potency [5] 1660 nM | Potency [6] 18700 nM
inactive: Potency [1]

Cn1cc(C2=C(c3c4n(c5ccccc35)CCC(CN)C4)C(=O)NC2=O)c2ccccc21 (stereo unspecified)
inactive: activity change, negative = inhibition [1] -6.23% [at 9.73 µM]
active: Potency [2] 18700 nM | Potency [3] 5260 nM | Potency [4] 9350 nM | Potency [5] 10500 nM | Potency [6] 18700 nM

O=C(CN1C(=O)C2(CCCC2)NC[C@H]1c1cc(F)cc(F)c1)Nc1ccc2c(c1)C[C@@]1(C2)C(=O)Nc2ncccc21
inactive: Potency [1] | Potency [2] | Potency [3] | Potency [4] | Potency [5]

COc1cccc2c1C(=O)c1c(O)c3c(c(O)c1C2=O)C[C@@](O)(C(=O)CO)C[C@@H]3O[C@H]1C[C@H](N)[C@@H](O)[C@H](C)O1
inactive: Potency [1]
active: Potency [2] 743 nM | Potency [3] 209 nM | Potency [4] 590 nM | Potency [5] 1180 nM

CC(C)C[C@@H](C=O)NC(=O)[C@H](CC(C)C)NC(=O)[C@H](CC(C)C)NC(=O)OCc1ccccc1 (Cbz-Leu-Leu-Leu-aldehyde)
active: Potency [2] 590 nM | Potency [3] 105 nM | Potency [4] 833 nM | Potency [5] 105 nM
inactive: Potency [1]

NC(=O)Nc1sc(-c2ccc(F)cc2)cc1C(N)=O
inactive: Potency [1]
active: Potency [2] 2350 nM | Potency [3] 187 nM | Potency [4] 1870 nM | Potency [5] 132 nM | Potency [6] 2960 nM

Oc1ccc(-c2ccc(-c3cc(Nc4cccc(CNC5CC5)c4)n[nH]3)cc2)c(O)c1
inactive: Potency [1]
active: Potency [2] 935 nM | Potency [3] 469 nM | Potency [4] 935 nM | Potency [5] 1320 nM | Potency [6] 4180 nM

Cn1cc(-c2cnn3c(N)c(Br)c([C@H]4CCCNC4)nc23)cn1
active: Potency [2] 132 nM | Potency [3] 743 nM | Potency [4] 372 nM | Potency [5] 1480 nM
inactive: Potency [1]

CN(CC(=O)N(Cc1ccc(C2CCCCC2)cc1)c1ccc(C(=O)O)c(O)c1)S(=O)(=O)c1c(F)c(F)c(F)c(F)c1F
active: Potency [1] 11400 nM | Potency [2] 20900 nM | Potency [3] 5900 nM | Potency [4] 18700 nM | Potency [5] 5260 nM | Potency [6] 23500 nM

Cn1cc(CNCC2CCN(c3ncc(C(=O)NO)cn3)CC2)c2ccccc21
active: Potency [2] 26.4 nM | Potency [3] 74.3 nM | Potency [4] 52.6 nM | Potency [5] 52.6 nM | Potency [6] 16.6 nM
inactive: Potency [1]

O=C(c1ccc(F)cc1)N1CCC[C@H](c2nc(-c3ccc(F)cc3)no2)C1
inactive: Potency [1] | Potency [2] | Potency [3] | Potency [4] | Potency [5] | Potency [6]

Cc1cc(O)c2c(c1)C(=O)c1cccc(O)c1C2=O
inactive: Potency [1] | Potency [2] | Potency [3] | Potency [4] | Potency [5]

Cc1cc(Nc2ncc3c(n2)N(C)C(=O)N(c2cc(NC(=O)c4cccc(C(F)(F)F)c4)ccc2C)C3)n(C)n1
active: Potency [2] 418 nM | Potency [3] 209 nM | Potency [4] 662 nM | Potency [5] 833 nM | Potency [6] 743 nM
inactive: Potency [1]

O=C1NCCc2[nH]c(-c3ccncc3)cc21
active: Potency [2] 1870 nM | Potency [3] 2960 nM | Potency [4] 1870 nM | Potency [5] 1660 nM | Potency [6] 5900 nM
inactive: Potency [1]

COc1cccc2c1C(=O)c1c(O)c3c(c(O)c1C2=O)C[C@@](O)(C(=O)CO)C[C@@H]3O[C@H]1C[C@H](N)[C@H](OC2CCCCO2)[C@H](C)O1 (stereo partly specified)
inactive: Potency [1] | Potency [5]
active: Potency [2] 3720 nM | Potency [3] 833 nM | Potency [4] 2350 nM | Potency [6] 3320 nM

C=CC(=O)N1CCc2ccc(-n3c(=O)ccc4cnc5ccc(-c6cnn(C)c6)cc5c43)cc21
inactive: Potency [1]
active: Potency [2] 1660 nM | Potency [3] 935 nM | Potency [4] 3720 nM | Potency [5] 2960 nM

Cc1c2oc3c(C)ccc(C(=O)NC4C(=O)NC(C(C)C)C(=O)N5CCCC5C(=O)N(C)CC(=O)N(C)C(C(C)C)C(=O)OC4C)c3nc-2c(C(=O)NC2C(=O)NC(C(C)C)C(=O)N3CCCC3C(=O)N(C)CC(=O)N(C)C(C(C)C)C(=O)OC2C)c(N)c1=O (stereo unspecified) (I: TVP[Sar][NMeV] / II: TVP[Sar][NMeV]; ester I:1-I:C, II:1-II:C; linker I:N-II:N via Actinocin(9to1); configuration not given here)
inactive: Potency [1] | Potency [2] | Potency [3] | Potency [4] | Potency [5] | Potency [6]

C[C@H](NCc1ccc(OCc2cccc(F)c2)cc1)C(N)=O
inactive: Potency [1]
active: Potency [2] 16600 nM | Potency [3] 2090 nM | Potency [4] 9350 nM | Potency [5] 9350 nM | Potency [6] 7430 nM

CC(=O)OC[C@@H]1O[C@@H](n2ccc(=O)[nH]c2=O)[C@H](OC(C)=O)[C@H]1OC(C)=O
inactive: Potency [1] | Potency [2] | Potency [3] | Potency [4] | Potency [5] | Potency [6]

O=C1CSC(=O)N1C(CCc1ccncc1)COc1ccc(-c2cccc([N+](=O)[O-])c2)cc1 (stereo unspecified)
inactive: Potency [1] | Potency [5]
active: Potency [2] 18700 nM | Potency [3] 4180 nM | Potency [4] 935 nM | Potency [6] 3320 nM

NC(=NCCCCCCN=C(N)N=C(N)Nc1ccc(Cl)cc1)N=C(N)Nc1ccc(Cl)cc1
inactive: Potency [1]
active: Potency [2] 16600 nM | Potency [3] 2640 nM | Potency [4] 2640 nM | Potency [5] 23500 nM | Potency [6] 8330 nM

N#CNC(=NCCCCCCOc1ccc(Cl)cc1)Nc1ccncc1
active: Potency [2] 20900 nM | Potency [3] 18700 nM | Potency [4] 16600 nM | Potency [5] 18.7 nM | Potency [6] 6.6 nM
inactive: Potency [1]

O=C1NC(O)CCN1[C@@H]1O[C@H](CO)[C@H](O)[C@H]1O (stereo partly specified)
inactive: Potency [1] | Potency [2] | Potency [3] | Potency [4]

C[C@H](NC(=O)Cc1cc(F)cc(F)c1)C(=O)N[C@H](C(=O)OC(C)(C)C)c1ccccc1
inactive: Potency [1] | Potency [2] | Potency [3] | Potency [4] | Potency [5] | Potency [6]

Cc1cnc(Nc2ccc(N3CCN(C)CC3)cc2)nc1Nc1cccc(S(=O)(=O)NC(C)(C)C)c1
inactive: Potency [1]
active: Potency [2] 16600 nM | Potency [3] 1480 nM | Potency [4] 3320 nM | Potency [5] 1180 nM | Potency [6] 3720 nM

Cn1c(Nc2ccc(C(F)(F)F)cc2)nc2cc(Oc3ccnc(-c4ncc(C(F)(F)F)[nH]4)c3)ccc21
inactive: Potency [1]
active: Potency [2] 18700 nM | Potency [3] 662 nM | Potency [5] 9350 nM | Potency [6] 20900 nM

Nc1ccn(C[C@@H](CO)OCP(=O)(O)O)c(=O)n1
inactive: activity change, negative = inhibition [1] 4.75% [at 0.409 µM] and -14.5% [at 9.73 µM] | Potency [2] | Potency [3] | Potency [5] | Potency [6]
